From PubChem BioAssay (NCI)
About 83,000 compounds went through this panel and 20% of them were active in at least one assay; those are over-represented in the sample as a whole.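 Single-concentration screen, 48 h exposure, 96-well plates. Endpoint: percent growth. Below 10 = active.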 Values without a mark were called inactive. Calls of active or inactive are those of the source.

system: MDA-MB-468 breast; assay: NCI-60 one-dose screen, 48 h (100 = growth as untreated, 0 = no growth, -100 = all killed); conditions: 10 µM unless noted

Compound	growth
NS(=O)(=O)c1ccc(N=Nc2ccc(-c3nn4cc(-c5ccccc5)nc4s3)cc2)cc1	100%
COc1cc(-c2nn(-c3cccc(NC(=O)c4cccc(C(F)(F)F)c4)c3)cc2-c2ccncc2)ccc1Cl	-19.4% (active)
CN1CCN(c2ccc(C(=O)Nc3n[nH]c4ccc(Cc5cc(F)cc(F)c5)cc34)c(NC3CCOCC3)c2)CC1	-72.3% (active)
Cc1csc(NC(=O)c2sc3nc(-c4cccs4)ccc3c2N)n1	82%
O=c1c2cc(Cl)ccc2oc2ccc(OCCCCCN3CCCCC3)cc12	59.9%
O=C(O)C1CN(c2cccc(Cl)c2)N(c2cccc(Cl)c2)C1=O (centres undefined)	78.7%
COC(=O)C1=C(C(=O)Nc2cccnc2)C2OC1(C(Cc1ccccc1)Oc1ccccc1)C1OC21 (centres undefined)	-66.3% (active)
OCC1OC(O)C(O)C(O)C1O (centres undefined)	121%
CCCCCn1sc(=O)n(Cc2ccc(CNC(=O)OCc3ccc4c(Cl)cc(Cl)c(O)c4n3)cc2)c1=O	59.8%
COc1cc2nc3c(=O)n(CCN(C)C)cnn3c(=O)c2cc1OC	104%
O=C(NCCCN1CCN(CCCNC(=O)C2CCCCC2)CC1)C1CCCCC1	110%
O=C(O)c1ccccc1N=Cc1ccccc1	112%
CC(=O)N1N=C(c2ccc(C)cc2)CC1c1ccc(Oc2ccc(Br)cc2)cc1 (centres undefined)	75%
C=C(C=O)[C@@H]1CC[C@]2(CO)CC[C@]3(C)[C@H](CC[C@@H]4[C@@]5(C)CCCNC(C)(C)[C@@H]5CC[C@]43C)[C@@H]12	48.6%
